Source: the supplement of paper PMC12282887
± gives the standard deviation of the averaged measurements.

Experiments:
Assay in all cases: promoter activity interaction Z-score (Lux/OD deviation from empty-vector control); higher = stronger promoter induction by the compound
[1] = test system: E. coli BW25113 acrABp lux reporter
Method in brief: (§1)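 E. coli BW25113 (wild type or marA, soxS or rob deletion) carrying low-copy luxCDABE promoter reporters grew in 40 µl LB Lennox in 384-well plates at 37°C. Each compound was tested at four 1:2 dilutions in biological duplicates. OD600 and luminescence were read every 30 min for 12 h. Areas were taken over 0–8 h (wild type) or 1–9 h (mutants), and wells below 10% of median growth area were removed. The score is the Z-transformed residual of growth-normalised luminescence fitted against the empty-vector control.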

[2] = test system: E. coli BW25113 micFp lux reporter
Method in brief: as §1

[3] = test system: E. coli BW25113 ompFp lux reporter
Method in brief: as §1

[4] = test system: E. coli BW25113 robp lux reporter
Method in brief: as §1

[5] = test system: E. coli BW25113 soxSp lux reporter
Method in brief: as §1

[6] = test system: E. coli BW25113 tolCp lux reporter
Method in brief: as §1

[7] = 1.3 µg/ml, genetic background: wild type
[8] = 1.3 µg/ml, genetic background: ΔmarA
[9] = 1.3 µg/ml, genetic background: Δrob
[10] = 1.3 µg/ml, genetic background: ΔsoxS
[11] = 2.5 µg/ml, genetic background: wild type
[12] = 2.5 µg/ml, genetic background: ΔmarA
[13] = 2.5 µg/ml, genetic background: Δrob
[14] = 2.5 µg/ml, genetic background: ΔsoxS
[15] = 5 µg/ml, genetic background: wild type
[16] = 5 µg/ml, genetic background: ΔmarA
[17] = 5 µg/ml, genetic background: Δrob
[18] = 5 µg/ml, genetic background: ΔsoxS
[19] = 10 µg/ml, genetic background: wild type
[20] = 10 µg/ml, genetic background: ΔmarA
[21] = 10 µg/ml, genetic background: Δrob
[22] = 10 µg/ml, genetic background: ΔsoxS

C/C=C/C/C=C/CCC(=O)[C@H]1O[C@H]1C(N)=O [Cerulenin]
promoter activity interaction Z-score [1, 7]: -0.125 ± 0.083
promoter activity interaction Z-score [1, 8]: 0.156 ± 2.5
promoter activity interaction Z-score [1, 9]: -0.449 ± 0.14
promoter activity interaction Z-score [1, 10]: -0.289 ± 0.15
promoter activity interaction Z-score [1, 11]: -0.467 ± 0.3
promoter activity interaction Z-score [1, 12]: -0.0359 ± 0.66
promoter activity interaction Z-score [1, 13]: -0.976 ± 0.19
promoter activity interaction Z-score [1, 14]: -0.932 ± 0.045
promoter activity interaction Z-score [1, 15]: -0.444 ± 0.41
promoter activity interaction Z-score [1, 16]: -0.831 ± 1.3
promoter activity interaction Z-score [1, 17]: -0.767 ± 0.071
promoter activity interaction Z-score [1, 18]: -1.14 ± 0.31
promoter activity interaction Z-score [1, 19]: -0.873 ± 0.42
promoter activity interaction Z-score [1, 20]: -0.628 ± 0.16
promoter activity interaction Z-score [1, 21]: -1.08 ± 0.23
promoter activity interaction Z-score [1, 22]: -1.52 ± 0.22
promoter activity interaction Z-score [2, 7]: -0.474 ± 0.33
promoter activity interaction Z-score [2, 8]: -0.0522 ± 0.1
promoter activity interaction Z-score [2, 9]: -0.112 ± 0.0041
promoter activity interaction Z-score [2, 10]: -0.269 ± 0.047
promoter activity interaction Z-score [2, 11]: -0.545 ± 0.087
promoter activity interaction Z-score [2, 12]: 0.0153 ± 0.15
promoter activity interaction Z-score [2, 13]: -0.217 ± 0.13
promoter activity interaction Z-score [2, 14]: -0.157 ± 0.23
promoter activity interaction Z-score [2, 15]: -0.73 ± 0.2
promoter activity interaction Z-score [2, 16]: -0.0985 ± 0.11
promoter activity interaction Z-score [2, 17]: -0.316 ± 0.094
promoter activity interaction Z-score [2, 18]: -0.417 ± 0.0084
promoter activity interaction Z-score [2, 19]: -0.803 ± 0.19
promoter activity interaction Z-score [2, 20]: -0.112 ± 0.028
promoter activity interaction Z-score [2, 21]: -0.428 ± 0.056
promoter activity interaction Z-score [2, 22]: -0.177 ± 0.14
promoter activity interaction Z-score [3, 7]: 0.448 ± 0.98
promoter activity interaction Z-score [3, 8]: -0.174 ± 0.032
promoter activity interaction Z-score [3, 9]: 0.809 ± 0.68
promoter activity interaction Z-score [3, 10]: 0.456 ± 0.65
promoter activity interaction Z-score [3, 11]: 0.281 ± 0.58
promoter activity interaction Z-score [3, 12]: 0.575 ± 1.4
promoter activity interaction Z-score [3, 13]: 0.286 ± 1.6
promoter activity interaction Z-score [3, 14]: 0.108 ± 0.82
promoter activity interaction Z-score [3, 15]: 0.0997 ± 0.61
promoter activity interaction Z-score [3, 16]: -0.516 ± 0.26
promoter activity interaction Z-score [3, 17]: -0.143 ± 0.79
promoter activity interaction Z-score [3, 18]: -0.26 ± 1
promoter activity interaction Z-score [3, 19]: -0.484 ± 0.16
promoter activity interaction Z-score [3, 20]: -0.179 ± 1.2
promoter activity interaction Z-score [3, 21]: -0.74 ± 0.62
promoter activity interaction Z-score [3, 22]: -0.034 ± 1
promoter activity interaction Z-score [4, 7]: -0.713 ± 0.68
promoter activity interaction Z-score [4, 8]: -0.524 ± 0.17
promoter activity interaction Z-score [4, 9]: -0.0923 ± 0.31
promoter activity interaction Z-score [4, 10]: -0.398 ± 0.41
promoter activity interaction Z-score [4, 11]: -0.365 ± 0.25
promoter activity interaction Z-score [4, 12]: 1.47 ± 0.041
promoter activity interaction Z-score [4, 13]: -0.839 ± 0.52
promoter activity interaction Z-score [4, 14]: -0.254 ± 0.55
promoter activity interaction Z-score [4, 15]: -0.743 ± 0.19
promoter activity interaction Z-score [4, 16]: -0.973 ± 0.24
promoter activity interaction Z-score [4, 17]: -0.585 ± 0.0081
promoter activity interaction Z-score [4, 18]: -1.25 ± 0.42
promoter activity interaction Z-score [4, 19]: -0.802 ± 0.13
promoter activity interaction Z-score [4, 20]: -0.285 ± 0.72
promoter activity interaction Z-score [4, 21]: -0.242 ± 0.94
promoter activity interaction Z-score [4, 22]: -1.2 ± 0.47
promoter activity interaction Z-score [5, 7]: 0.113 ± 0.13
promoter activity interaction Z-score [5, 8]: 0.192 ± 0.091
promoter activity interaction Z-score [5, 9]: 0.247 ± 0.027
promoter activity interaction Z-score [5, 10]: 0.367 ± 0.43
promoter activity interaction Z-score [5, 11]: 0.186 ± 0.013
promoter activity interaction Z-score [5, 12]: 0.183 ± 0.076
promoter activity interaction Z-score [5, 13]: 0.113 ± 0.03
promoter activity interaction Z-score [5, 14]: 0.157 ± 0.38
promoter activity interaction Z-score [5, 15]: 0.112 ± 0.028
promoter activity interaction Z-score [5, 16]: 0.138 ± 0.17
promoter activity interaction Z-score [5, 17]: 0.18 ± 0.047
promoter activity interaction Z-score [5, 18]: 0.17 ± 0.56
promoter activity interaction Z-score [5, 19]: -0.107 ± 0.23
promoter activity interaction Z-score [5, 20]: -0.0897 ± 0.034
promoter activity interaction Z-score [5, 21]: -0.133 ± 0.19
promoter activity interaction Z-score [5, 22]: 0.572 ± 1.2
promoter activity interaction Z-score [6, 7]: -1.14 ± 0.49
promoter activity interaction Z-score [6, 8]: -0.979 ± 0.76
promoter activity interaction Z-score [6, 9]: -0.746 ± 0.32
promoter activity interaction Z-score [6, 10]: -0.768 ± 0.23
promoter activity interaction Z-score [6, 11]: -0.464 ± 0.17
promoter activity interaction Z-score [6, 12]: -0.204 ± 1.3
promoter activity interaction Z-score [6, 13]: -1.38 ± 0.2
promoter activity interaction Z-score [6, 14]: -0.639 ± 0.61
promoter activity interaction Z-score [6, 15]: -0.559 ± 0.033
promoter activity interaction Z-score [6, 16]: -0.9 ± 0.62
promoter activity interaction Z-score [6, 17]: -1.25 ± 0.71
promoter activity interaction Z-score [6, 18]: -1.5 ± 0.1
promoter activity interaction Z-score [6, 19]: -0.737 ± 0.051
promoter activity interaction Z-score [6, 20]: -1.7 ± 0.36
promoter activity interaction Z-score [6, 21]: -0.996 ± 0.2
promoter activity interaction Z-score [6, 22]: -0.404 ± 0.65
